We go through 83 compounds from paper PMC4336329 (PLoS ONE, 2015).

Among all 310,000 compounds or so, about 14,000 (4.5%) showed an effect of 50% or more. Effects have a minus sign here. The list comes from a sample in which strong results are over-represented; it also holds similar structures and randomly drawn compounds.
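Also: peak tail current of the secondary pulse compared with the same well before compound.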

The target in this assay is human ether-à-go-go-related gene (hERG) potassium channel (human, UniProt Q12809). The experiment in a line: primary screen, population patch clamp on CHO cells stably expressing hERG; higher = less effect of the substance.
Chain of human ether-à-go-go-related gene (hERG) potassium channel (Q12809 whole entry, looked up): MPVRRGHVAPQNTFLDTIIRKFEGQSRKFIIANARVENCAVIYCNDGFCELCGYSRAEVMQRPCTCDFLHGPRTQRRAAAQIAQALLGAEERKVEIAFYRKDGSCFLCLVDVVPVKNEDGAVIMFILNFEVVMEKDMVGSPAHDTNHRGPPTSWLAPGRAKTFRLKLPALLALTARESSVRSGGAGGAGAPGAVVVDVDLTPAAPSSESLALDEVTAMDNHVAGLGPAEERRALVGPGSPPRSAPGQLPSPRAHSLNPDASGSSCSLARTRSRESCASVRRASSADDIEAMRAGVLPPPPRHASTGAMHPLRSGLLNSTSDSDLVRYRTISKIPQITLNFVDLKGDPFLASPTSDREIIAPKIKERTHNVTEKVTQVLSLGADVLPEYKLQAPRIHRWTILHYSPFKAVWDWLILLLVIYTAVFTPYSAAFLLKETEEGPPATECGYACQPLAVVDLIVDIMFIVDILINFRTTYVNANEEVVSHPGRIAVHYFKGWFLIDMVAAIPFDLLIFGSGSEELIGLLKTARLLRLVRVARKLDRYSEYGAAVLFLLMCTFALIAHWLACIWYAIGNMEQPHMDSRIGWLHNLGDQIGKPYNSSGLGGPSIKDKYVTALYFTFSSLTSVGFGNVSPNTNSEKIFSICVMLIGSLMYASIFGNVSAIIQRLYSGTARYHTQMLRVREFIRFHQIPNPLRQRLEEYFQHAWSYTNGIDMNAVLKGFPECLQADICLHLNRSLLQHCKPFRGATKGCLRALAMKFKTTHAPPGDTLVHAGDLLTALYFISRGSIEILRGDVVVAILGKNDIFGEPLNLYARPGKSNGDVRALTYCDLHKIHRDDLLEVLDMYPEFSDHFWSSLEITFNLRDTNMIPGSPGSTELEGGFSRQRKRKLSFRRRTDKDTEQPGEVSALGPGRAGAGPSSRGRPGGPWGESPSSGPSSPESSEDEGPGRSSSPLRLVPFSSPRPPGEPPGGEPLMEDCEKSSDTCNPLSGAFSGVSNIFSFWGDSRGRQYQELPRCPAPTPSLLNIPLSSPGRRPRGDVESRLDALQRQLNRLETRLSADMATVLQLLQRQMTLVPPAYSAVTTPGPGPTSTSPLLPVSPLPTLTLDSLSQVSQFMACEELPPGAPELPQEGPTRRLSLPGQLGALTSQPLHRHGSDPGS
For `COc1ccc(S(N)(=O)=O)cc1C(=O)NCCCN1CCN(c2ccc(C)cc2)CC1`, the “hERG current change (%, negative = inhibition) at 10uM” value is -50.7%.
As for `CC1CCN(c2nc3ccccc3n2CC(=O)c2ccccc2)CC1`, the figure is 56%; as for `CCCS(=O)(=O)c1c(S(=O)(=O)CCC)c2cc(CC)ccn2c1C(=O)OC`, -29.2%.
As for `CC1(C)CC(=O)C(C=NCCN2CCN(C(=O)Cc3ccc(F)cc3)CC2)=C(O)C1`, the figure is -23.5%; as for `N=C(N)c1c(O)n(C2CCCCC2)c(=O)n(C2CCCCC2)c1=O`, 18.5%.
Then `CCc1ccc(CN(C)C(=O)CCc2nnc(-c3ccc(-c4ccccc4)cc3)o2)nc1`, with -65.1%.
Turning to `N#CCc1c(C#N)c(N)nc(N2CCOCC2)c1C#N`, the “hERG current change (%, negative = inhibition) at 10uM” value was 1.34%.
Turning to `O=C(NCCCN1CCCC1=O)c1ccc(OC(F)(F)F)cc1`, the “hERG current change (%, negative = inhibition) at 10uM” value is recorded as -0.372%.
Then `CS(=O)(=O)Nc1nc2n(n1)C(c1ccc(F)cc1)CC(c1ccccc1)N2` (centres unmarked), with -4.13%.
As for `O=C(OCC(=O)N1CCCC1=O)C1CCN(S(=O)(=O)c2ccc(Cl)c(C(F)(F)F)c2)CC1`, the figure is 5.31%; as for `CCn1c(N)[n+](CC(=O)Nc2ccc(SC(F)F)cc2)c2ccccc21.[Cl-]`, -78.4%; as for `COc1ccc(C2Oc3ccccc3C3=C2C(c2cccs2)n2ncnc2N3)cc1` (centres unmarked), -52.1%.
For `O=C1C2C3C=CC(C3)C2C(=O)N1Nc1ccc([N+](=O)[O-])cc1[N+](=O)[O-]` (centres unmarked), the “hERG current change (%, negative = inhibition) at 10uM” value is 3.34%.
Then `COc1ccc(N2CCN(C3CCCN(Cc4cccc(C(C)=O)c4)C3)CC2)cc1` (centres unmarked), with -30.2%; and `CCc1cccc2c(C(=O)CN3C(=O)NC4(CCc5ccccc54)C3=O)c[nH]c12` (centres unmarked), with 10.4%; and `COc1cc(/C=C2\OC(=O)c3c(OC)cccc32)ccc1O`, with 15.6%.
As for `CCOc1ccc(C2C(C(=O)NC)=C(C)Nc3nc4ccccc4n32)cc1OC` (centres unmarked), the figure is 11.9%; as for `O=C(NCC(=O)N1CC=C(c2ccccc2)CC1)c1ccco1`, -78.4%; as for `CC(C)COc1nc2ccccc2nc1N1CCN(C)CC1`, -72.9%.
Then `Cc1ccc(-n2ncc3c2CC(C)(C)CC3NC(=O)c2cc[n+]([O-])cc2)cc1` (centres unmarked), with -75.4%.
Regarding `COC(=O)c1ccc2c(=O)n(Cc3ccc(C(=O)NCCCN4CCC(C)CC4)cc3)c(=S)[nH]c2c1`, the “hERG current change (%, negative = inhibition) at 10uM” value was 7.54%.
As to `Cc1ccc(OCCn2cccc2/C=C2/C(=O)NC(=O)N(Cc3ccco3)C2=O)cc1`, the “hERG current change (%, negative = inhibition) at 10uM” value came out at -0.631%.
Regarding `Cc1cc(NCCCN)nc(-c2ccccc2O)n1`, the “hERG current change (%, negative = inhibition) at 10uM” value is reported as 10%.
In the case of `COc1cc(OC)c(OC)cc1CN(C)CC1CCCN(CCc2ccccc2F)C1` (centres unmarked), the “hERG current change (%, negative = inhibition) at 10uM” value is -2.33%.
As for `Cc1ccc(C2CC(=O)C=C(Nc3ccc(Cl)cc3)C2)cc1` (centres unmarked), the figure is 7.93%.
For the compound `Cc1[nH]n(-c2cccc(Cl)c2)c(=O)c1-c1ccccc1`, the “hERG current change (%, negative = inhibition) at 10uM” value was 17.1%.
As for `CC(C)CCN1CCN(Cc2cccc3cccnc23)CC1CCO` (centres unmarked), the “hERG current change (%, negative = inhibition) at 10uM” value turned out to be -26.2%.
Regarding `Cc1cc(C)n(CC(O)Cn2ccc3ccccc32)n1` (centres unmarked), the “hERG current change (%, negative = inhibition) at 10uM” value is -12.5%.
With `C=C(C)CC1(NC(C)c2ccccc2)CCCCC1` (centres unmarked), the “hERG current change (%, negative = inhibition) at 10uM” value is 4%.
On to `COCCOC(=O)c1c(NC(=O)COC(=O)c2ccc(C)o2)sc(C(N)=O)c1C`, for which the “hERG current change (%, negative = inhibition) at 10uM” value is recorded as -10.9%.
`CC(C)n1nc(C(=O)NNC(=O)c2ccncc2)c2ccccc2c1=O`: the “hERG current change (%, negative = inhibition) at 10uM” value is 3.56%.
On to `Cc1oc(-c2ccc(Cl)cc2)nc1CS(=O)CC(=O)NCCN1CCCCCC1` (centres unmarked), for which the “hERG current change (%, negative = inhibition) at 10uM” value is listed as -39.4%.
Then `O=C(c1cn(Cc2ccccc2)c2ccccc12)C1CC1`, with 7.67%; and `Cc1c(OCC(F)(F)F)ccnc1CSc1nc2ccccc2[nH]1`, with 20.6%.
Turning to `CCOc1ccc(N(CC(=O)Nc2ccc(OC)cc2)S(=O)(=O)c2c(C)[nH]c(=O)[nH]c2=O)cc1`, the “hERG current change (%, negative = inhibition) at 10uM” value was 1.99%.
Take `CCOCCCNC(=O)C(NC(=O)c1ccc(NC(C)=O)cc1)c1ccc(C)cc1` (centres unmarked): the “hERG current change (%, negative = inhibition) at 10uM” value was -20.5%.
As for `O=C(CSc1ccc2nnc(-c3ccc(Cl)cc3)n2n1)N1CCCc2ccccc21`, the figure is 1.71%; as for `CCn1c(CN2CCN(Cc3ccc(C)cc3)C(CCO)C2)nc2ccccc21` (centres unmarked), -74.7%; as for `NC(=O)c1ccc(N2CCN(S(=O)(=O)c3ccccc3)CC2)c([N+](=O)[O-])c1`, -58.7%.
Then `CC(=O)N1CCC2(CC1)CC(=O)c1cc(OCC(=O)N3CCN(C)CC3)ccc1O2`, with 1.86%.
As to `Cc1cc(C)c(C(=O)CN2C(=O)NC3(CCC(C)CC3)C2=O)cc1C` (centres unmarked), the “hERG current change (%, negative = inhibition) at 10uM” value is 11.1%.
Regarding `O=C(NCCCN1CCCC1)c1cc2c(Cl)nc3ccccc3c2s1`, the “hERG current change (%, negative = inhibition) at 10uM” value is reported as -13.9%.
As for `CC(=O)NCC(=O)OCc1ccc([N+](=O)[O-])cc1`, the figure is 3.26%.
Take `O=C(NCc1ccc2c(c1)CCO2)Nc1cccc(C(F)(F)F)c1`: the “hERG current change (%, negative = inhibition) at 10uM” value is 12.6%.
With `COc1ccc(-c2nnn(CC(=O)N(C3CCCCC3)C(C)C(=O)NC3CCCC3)n2)cc1OC` (centres unmarked), the “hERG current change (%, negative = inhibition) at 10uM” value was found to be -22.1%.
Then `CCCc1nnc(NC(=O)c2ccncc2)s1`, with -3.78%; and `Cc1nn(C)c(C(=O)N/N=C/c2ccccn2)c1[N+](=O)[O-]`, with 21.3%; and `COc1ccc(CN(C)C(=O)c2oc3ccccc3c2CSC)cc1F`, with 14.4%.
As for `O=C(C1=C[C@@H](c2ccc(Br)cc2)C[C@@H](OCCCCO)O1)N1CCN(Cc2ccccc2)CC1`, the figure is -91.7%.
As for `O=C(O)CCSc1nnc(-c2ccccc2)n1-c1ccccc1`, the figure is -3.32%; as for `CC1CCC(C(C)C)C(OC(=O)COC(=O)c2cc(O)ccc2N)C1` (centres unmarked), 12.9%.
For the compound `CN1CCN(CCOC2c3ccccc3CSc3ccc(Cl)cc32)CC1.O=C(O)/C=C\C(=O)O` (centres unmarked), the “hERG current change (%, negative = inhibition) at 10uM” value was -57.2%.
Then `CC(C)(C)NC(=O)CN(C(=O)CCC(=O)Nc1nccs1)c1ccc(F)cc1`, with 12.6%; and `CCOC(=O)c1[nH]c(C)c(C(=O)OCC(=O)N(CC)C2CCS(=O)(=O)C2)c1C` (centres unmarked), with -8.58%.
As for `COc1ccc(C(C(=O)NC2CCCCC2)N2CCC3(CC2)OCCO3)cc1` (centres unmarked), the figure is -8.32%; as for `COc1cc2cc(C(=O)NCCc3ccccc3)[nH]c2cc1OC`, 19.2%; as for `Cc1cc(NC(=O)CSc2nnc3c(C)cc4cc(C)c(C)cc4n23)no1`, 20%.
In the case of `COc1ccc(CCN2CCCC(CN(C)Cc3cc(Cl)c(O)c(OC)c3)C2)cc1` (centres unmarked), the “hERG current change (%, negative = inhibition) at 10uM” value is -65.7%.
As for `Cc1ccc(/C=N/NC(=O)c2nnn(-c3nonc3N)c2C(C)C)o1`, the figure is -4.22%; as for `CC1CCCCC1NC(=O)Cn1cc([N+](=O)[O-])ccc1=O` (centres unmarked), 7.67%; as for `Cc1ccc(-c2c[n+](CC(=O)Nc3ccc(C)cc3C)c3n2CCC3)cc1.[Cl-]`, -30.8%.
Consider `CCC(=O)N(CCc1ccccc1)Cc1cc2cccc(C)c2[nH]c1=O`, for which the “hERG current change (%, negative = inhibition) at 10uM” value came out at -14.4%.
Turning to `O=S(=O)(Cc1ccccc1Cl)NCc1ccccc1`, the “hERG current change (%, negative = inhibition) at 10uM” value is reported as 7.02%.
Then `COCCn1c(SCC(=O)Nc2cccc(C)n2)nnc1-c1ccco1`, with -11.5%.
Consider `O=C(NC1CCCC1)C(=O)N(Cc1cccnc1)C(C(=O)NCC1CCCO1)c1ccco1` (centres unmarked), for which the “hERG current change (%, negative = inhibition) at 10uM” value stood at 38.2%.
For `COc1cc(C(=O)N2CCN(CCCc3ccccc3)CC2)cc(OC)c1OC`, the “hERG current change (%, negative = inhibition) at 10uM” value came to -9.98%.
With `O=C(OCc1ccc([N+](=O)[O-])cc1)C1CC(=O)N(c2ccccc2)C1` (centres unmarked), the “hERG current change (%, negative = inhibition) at 10uM” value is listed as -69.1%.
Turning to `O=C(CCC1CCN(Cc2ccccc2O)CC1)NC1CC1`, the “hERG current change (%, negative = inhibition) at 10uM” value is reported as -23.7%.
Then `Cc1cc(C)cc(-n2ncc3c2CCCC3NC(=O)CCN2Cc3ccccc3C2=O)c1` (centres unmarked), with -54.3%; and `Cc1ccc(C(=O)N[C@@H](C)CN2C3=NC[C@H](C(C)C)N3C[C@H]2Cc2ccc(O)cc2)cc1Br`, with -77.7%.
Consider `COCC(C)OC(=O)C(C#N)c1nc2ccccc2nc1N1CCN(Cc2ccccc2)CC1` (centres unmarked), for which the “hERG current change (%, negative = inhibition) at 10uM” value is given as -31%.
Then `O=S(=O)(NCCc1ccccc1)c1ccc(-n2cnnn2)cc1`, with -56.7%.
For `CCN(CC)CCn1c2c(c(SCC(=O)Nc3ccc(C(C)C)cc3)nc1=O)CCCC2`, the “hERG current change (%, negative = inhibition) at 10uM” value is -68.3%.
Then `COc1ccc(-c2cc(C)no2)cc1S(=O)(=O)NCc1cccc(C)c1`, with -41.5%; and `O=C(Nc1nnc(SCc2ccc(F)cc2)s1)c1cccnc1Cl`, with 2.48%; and `Cc1sc2ncnc(N[C@@H](Cc3ccccc3)C(=O)O)c2c1C`, with 14%.
For `COc1cc(Nc2cc(C)nc3ncnn23)cc(OC)c1`, the “hERG current change (%, negative = inhibition) at 10uM” value amounted to -8.29%.
Consider `Cc1cc(N/N=C/c2ccccc2O)nc(N2CCOCC2)n1`, for which the “hERG current change (%, negative = inhibition) at 10uM” value amounted to 6.96%.
As for `Cn1cc(CCNCc2cn[nH]c2-c2ccc(-c3ccccc3)cc2)cn1`, the figure is -64.8%.
Then `CCc1cc2ccc(C)cc2nc1SCC(=O)N1CCN(C(=O)c2ccco2)CC1`, with -56%.
`CS(=O)CSc1nc2c(cc1C#N)CCCC2` (centres unmarked): the “hERG current change (%, negative = inhibition) at 10uM” value is reported as -25%.
Consider `CC(C)N1CCc2c(sc(NC(=O)c3ccc(C(=O)c4ccccc4)cc3)c2C(N)=O)C1.Cl`, for which the “hERG current change (%, negative = inhibition) at 10uM” value worked out at -38.2%.
Then `CC(C)[C@H](Nc1ccc(C(F)(F)F)cc1[N+](=O)[O-])C(=O)O.[Cl-]`, with 20%.
